EBV LMP1 NFkB: Epstein-Barr LMP1 NF-kappaB reporter inhibition; LMP1-induced NF-kappaB luciferase reporter cells, luminescence; inhibition, % at 12.5 µM; actives 0.69% (n = 350,000); AID 504558; in the data active = inhibition above about 41%;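 also: 0% = neutral control wells and 100% = reference inhibitor control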
TROY signal inh: blocks TROY-dependent signaling in reporter cells; inhibition, % at 10 µM; actives 0.98% (n = 360,000); Q293 LMP1-TROYcd NF-kB luciferase reporter, 4 h;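 active = compounds whose plate-normalised and pattern-corrected inhibition of the luciferase reporter signal at the single screening dose is 50% or more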
HSF1 inhib: HSF1 inhibition; NIH3T3-HGL HSE-luciferase, MG132-induced, luminescence 8 h; active compounds read low; activity change, negative = inhibition, % at 7.5 µM (by protocol); actives 0.77% (n = 300,000); AID 2098;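 active = more than half of replicate wells show activity change below -50%, luminescence cut by over half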;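 also: luciferase reports HSF-1 transcriptional activity via heat shock element; 0% = median of DMSO wells and -100% = zero luminescence signal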
LGR2 inh: Drosophila LGR2 receptor signaling inhibition; actives 0.35% (n = 380,000); HEK293 LGR2, CRE-luciferase, bursicon-stimulated, 4 h; inhibition, % at 9.99 µM;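 active = drop in luminescence signal, shown as inhibition above about 50% in the replicate tests, limit read from the data, passing the limit was not always enough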;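 also: agonist challenge used bursicon conditioned medium at about half maximal strength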
HSF1 activator: increases HSF-1 driven luciferase reporter signal | NIH3T3-HGL HSF-1 luciferase reporter, MG132, 8 h; 100% = twice DMSO control signal | activation, % at 9 µM | actives 1.7% (n = 300,000);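 active = mean replicate activation of at least 50% with a set share of replicates each reaching 50%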;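 also: 0% = median of the neutral control wells and 100% = twice that signal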
TWEAK-Fn14 inh: TWEAK-Fn14 signaling inhibition; TWEAK-stimulated Fn14 reporter cells, luciferase luminescence, 8 h; AID 1159606; inhibition, % at 10 µM; actives 2% (n = 360,000); in the data active = inhibition above about 50%
An asterisk follows results filed as active. A selection: hits, their analogues and other compounds. The true share with any hit is near 3.6%.

Results for CCCCn1c(SCc2nc3ccccc3s2)nc2ccccc2c1=O ?
EBV LMP1 NFkB: 9; TROY signal inh: 9; HSF1 inhib: 14; LGR2 inh: -17; HSF1 activator: 39; TWEAK-Fn14 inh: 11

How did CN1CCN(c2ccc(NC(=O)CSc3ccccc3)cc2F)CC1 do in these assays?
EBV LMP1 NFkB: 2; TROY signal inh: 37; HSF1 inhib: -24; HSF1 activator: -34; TWEAK-Fn14 inh: 53*

What do the screens show for `CC(C)C(=O)Nc1nc2cc3c(cc2s1)OCCO3`?
EBV LMP1 NFkB: 21; TROY signal inh: -15; HSF1 inhib: 18; LGR2 inh: 24; HSF1 activator: -3; TWEAK-Fn14 inh: 44

Results for COc1ccc(-c2nn(-c3ccccc3)cc2/C=N/N2C(=O)CSC2=S)cc1 ?
EBV LMP1 NFkB: -18; TROY signal inh: -33; HSF1 inhib: 38; HSF1 activator: 76*; TWEAK-Fn14 inh: 62*

How did O=C(Nc1ccc([N+](=O)[O-])cc1)C1COc2ccccc2O1 (configuration not stated) do in these assays?
EBV LMP1 NFkB: 6; TROY signal inh: -10; HSF1 inhib: 1; HSF1 activator: 11; TWEAK-Fn14 inh: -5

What do the screens show for `COCCNC(=O)C[C@@H]1C[C@@H]2c3cc(NS(=O)(=O)c4ccccc4)ccc3O[C@@H]2[C@@H](CO)O1`?
LGR2 inh: -11

What do the screens show for `CSc1ccc(C2NC(=O)c3ccccc3N2)cc1` (configuration not stated)?
EBV LMP1 NFkB: -15; TROY signal inh: -37; HSF1 inhib: 45; LGR2 inh: -39; HSF1 activator: 69*; TWEAK-Fn14 inh: 0

Results for C[C@H]1CN([C@@H](C)CO)C(=O)c2cc(NS(C)(=O)=O)ccc2O[C@H]1CN(C)Cc1ccc(-c2ccccc2)cc1 ?
LGR2 inh: -7

How did NC(=O)c1ccsc1NC(=O)C1CCCCC1 do in these assays?
EBV LMP1 NFkB: -20; TROY signal inh: -45; HSF1 inhib: -57*; LGR2 inh: -23; HSF1 activator: -67; TWEAK-Fn14 inh: -11

What do the screens show for `Fc1cccc(Cc2c(-c3ccco3)nc3c4ccccc4ccn23)c1`?
TROY signal inh: 7; LGR2 inh: -100; TWEAK-Fn14 inh: 51*

How did O=C(NC(=S)N1CCN(c2ccc(C(F)(F)F)cc2[N+](=O)[O-])CC1)c1cccs1 do in these assays?
EBV LMP1 NFkB: 13; TROY signal inh: -37; HSF1 inhib: -94*; LGR2 inh: 11; HSF1 activator: -94; TWEAK-Fn14 inh: -48

What do the screens show for `Cc1ccc(CCNC(=O)c2ccc(NC3=NC4CS(=O)(=O)CC4S3)cc2)cc1` (configuration not stated)?
EBV LMP1 NFkB: -5; TROY signal inh: -3; HSF1 inhib: 1; LGR2 inh: -7; HSF1 activator: -2; TWEAK-Fn14 inh: -10

Results for O=C(Cn1cnnn1)OCC(=O)c1ccc(Cl)s1 ?
EBV LMP1 NFkB: -7; TROY signal inh: 71*; HSF1 inhib: 4; HSF1 activator: -8; TWEAK-Fn14 inh: -6

Results for Cc1ccc(S(=O)(=O)Nc2ccc3c(c2)CC(=O)N([C@H](C)CO)C[C@H](C)[C@@H](CN(C)C(=O)Nc2c(C)noc2C)O3)cc1 ?
LGR2 inh: 14

What do the screens show for `N#C/C(=C/c1cccc(C(F)(F)F)c1)c1nc(CCN2C(=O)c3ccccc3C2=O)cs1`?
EBV LMP1 NFkB: 0; TROY signal inh: 43; HSF1 inhib: -59*; HSF1 activator: -65; TWEAK-Fn14 inh: 14

Results for CCCNC(=O)N1CC2(CN(C(=O)C3CCC3)C2)c2c([nH]c3cc(OC)ccc23)[C@H]1CO ?
LGR2 inh: -9

Results for CCc1c(C)c(C#N)c2nc3ccccc3n2c1Cl ?
HSF1 inhib: 378; HSF1 activator: 435*

Results for N#Cc1c(N)nc(Sc2ccc(Cl)cc2)c(C#N)c1-c1ccccc1Cl ?
EBV LMP1 NFkB: 9; TROY signal inh: 48; HSF1 inhib: 40; LGR2 inh: 32; HSF1 activator: 50; TWEAK-Fn14 inh: 58*

Screening data deposited in PubChem by several laboratories.
